Shown are actives, neighbours in structure and some others; about 2.4% of the full set was active somewhere.
Rango dissoc inh – qHTS Assay for Inhibitors of RanGTP induced Rango (Ran-regulated importin-beta cargo) - Importin beta complex dissociation | Biochemical FRET Rango-importin beta, RanGTP-induced dissociation | Snurportin-1 (Homo sapiens) + GTP-binding nuclear protein Ran (Homo sapiens) + Importin … | 0.071% of 340,000 active | Potency, µM (titrated, usually from 46.1 µM), without a hit: at the highest dose activity change, negative = inhibition; calls by dose curve; further: % of control where 0% means no effect; nearly all actives have a fitted effect of over 45% in size
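Two FRET readings bracket the reaction: one 5 min after compound meets Rango–importin beta, another 45 min after RanGTP-RCC1 (0.6 uM Ran, 0.2 uM RCC1, 2 mM GTP) is added. Only the second defines inhibition.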
ClpP mod – qHTS Assay for Activators of ClpP; ATP-dependent Clp protease proteolytic subunit (Bacillus subtilis (strain 168)), P80244; purified B. subtilis ClpP, FRET peptide cleavage, 20 min; Potency, µM (highest dose often 57.5 µM), for inactives: top-dose activity change, negative = active; 1.9% of 340,000 active; active means well fitted falling curve with a large enough effect; inconclusive means small, poorly fitted or top-dose-only effect; inactive means no such curve, though single readings can be large or run the other way; further: the source files actives as falling curves though it sought activators and does not explain the sign; nearly all actives have a fitted effect of over 65% in size
Target sequence (P80244 whole entry, looked up): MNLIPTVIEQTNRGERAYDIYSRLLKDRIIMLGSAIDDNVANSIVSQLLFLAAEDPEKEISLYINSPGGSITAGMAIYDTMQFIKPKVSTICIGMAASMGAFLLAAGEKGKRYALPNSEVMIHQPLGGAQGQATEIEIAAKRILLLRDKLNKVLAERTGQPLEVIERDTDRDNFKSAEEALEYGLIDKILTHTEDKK
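FRET quenching reversal measured ClpP activation: 10 microg/mL B. subtilis ClpP at pH 8 with the FRET-FV decapeptide, read at 430 nm after 320 nm excitation. The 20-min minus 0-min signal was scaled between DMSO/no-enzyme wells and ADEP (5.8 microM final).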
TDP1 inh – qHTS Assay for Inhibitors of Tyrosyl-DNA Phosphodiesterase (TDP1); recombinant TDP1, AlphaScreen DNA substrate cleavage; Potency, µM (doses to about 130 µM), for the others: at the top dose activity change, negative = inhibition, hits mostly inhibitors; Tyrosyl-DNA phosphodiesterase 1 (Homo sapiens), Q9NUW8; 0.28% of 350,000 active; further: on the % scale 0 is the no-effect control and ±100 the full control effect; nearly all actives have a fitted effect of over 40% in size
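Recombinant E. coli-expressed Tdp1 (1 nM) preincubated with compound 15 min at RT, then 5'-biotin/3'-phosphotyrosine-FITC DNA substrate (15 nM) added for 5 min. AlphaScreen beads (10 ug/ml) added, 10 min RT; tyrosine-FITC cleavage read as signal loss.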
Rango-impB inh – qHTS Assay for Inhibitors of Rango (Ran-regulated importin-beta cargo) - Importin beta complex formation; Importin subunit beta-1 (Homo sapiens), Q14974; Rango CFP/YFP FRET sensor + importin beta, 45 min; Potency, µM (series often up to 92.2 µM), for the others: at the top dose inhibition of complex formation; 0.031% of 340,000 active; calls by dose curve;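 further: 0% = DMSO wells and 100% = buffer wells lacking importin beta; nearly all actives have a fitted effect of over 15% in size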
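Inhibition scored from the CFP 486 nm/YFP 530 nm FRET ratio 45 min after adding 0.125 microM importin beta to 50 nM Rango biosensor preincubated 5 min with compound (room temperature, PBS with DTT, Tween-20, BSA). No-importin wells as positive control.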
TSG101-PTAP inh – qHTS Assay for Iinhibitors of HIV-1 Budding by Blocking the Interaction of PTAP/TSG101; 340,000 tested, under 10 active; Fluorescence polarization, FITC-PTAP peptide / Tsg101 binding; Tumor susceptibility gene 101 protein (Homo sapiens), Q99816; Potency, µM (top dose mostly 115 µM), for the others: at the highest dose activity change, negative = inhibition, hits mostly inhibitors; active means well fitted inhibition curve with a large enough effect in the main read-out, with a control signal flat, not every such curve was filed as active; inconclusive means small, poorly fitted or top-dose-only effect, or effect the other way, or a change in a side signal; inactive means no such curve, though single readings can be large or run the other way; further: % of control where 0% means no effect
Target sequence (Q99816 whole entry, looked up): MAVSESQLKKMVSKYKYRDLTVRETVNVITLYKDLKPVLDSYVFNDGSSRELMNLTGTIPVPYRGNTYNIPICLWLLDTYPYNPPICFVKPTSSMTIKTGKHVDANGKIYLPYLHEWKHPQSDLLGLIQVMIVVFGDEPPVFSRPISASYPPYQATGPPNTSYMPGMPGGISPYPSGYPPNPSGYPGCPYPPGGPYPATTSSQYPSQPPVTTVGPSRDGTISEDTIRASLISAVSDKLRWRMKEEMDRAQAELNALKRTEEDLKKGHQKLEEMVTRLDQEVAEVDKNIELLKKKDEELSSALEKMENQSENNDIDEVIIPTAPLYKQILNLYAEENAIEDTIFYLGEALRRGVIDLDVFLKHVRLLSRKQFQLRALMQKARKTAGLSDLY
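Compounds were pin-transferred onto Tsg101 binding domain (10 uM final) in HEPES pH 7.5 buffer, then FITC-PTAP peptide was added at 50 nM final. After 20 min at RT, polarization reported peptide displacement across a qHTS concentration series.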
12-LOX inh – Primary qHTS assay for inhibitors of human arachidonate 12S-lipoxygenase (ALOX12): Round 2; Polyunsaturated fatty acid lipoxygenase ALOX12 (Homo sapiens), P18054; purified 12hLO, xylenol orange hydroperoxide absorbance; Potency, µM (top dose mostly 108 µM), without a hit: at the top dose activity change, negative = inhibition, hits mostly inhibitors; 1.1% of 580,000 active; AID 1671190, 2021; further: on the % scale 0 is the no-effect control and ±100 the full control effect
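Hydroperoxide product was detected by ferrous iron/xylenol orange as the 573 to 405 nm absorbance ratio. Arachidonic acid at 40 uM (final) was turned over for 30 min at room temperature by 150 nM human 12hLO, pH 7.0 Hepes buffer, after 15 min compound preincubation.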
The depositor's hits bear a star; ! = a repeat was not active; [ ] = another dose, or the depositor's remark. Unless noted, the call rests on the fitted dose curve; in most records, active means well fitted curve in the direction sought with a large enough effect; inconclusive means small, poorly fitted or top-dose-only effect, or another doubt; inactive means no such curve, though single readings can be large; an effect the other way counts as inactive or inconclusive. Potency means the concentration at half of the fitted maximal effect.

CCOC(=O)C1Nc2ccc(C)cc2C2C=CCC12 (configuration not stated) was read as Rango dissoc inh -6%, ClpP mod -4%, Rango-impB inh 4%, TSG101-PTAP inh -9% and 12-LOX inh 32µM*.
Screening CN1CCCC2(Cc3ccccc3CN([S+](C)(=O)[O-])C2)C1 (configuration not stated) returned 12-LOX inh 3%[6.33 µM].
CCOC(=O)c1sc(-c2ccc(F)cc2)cc1NC(=O)Nc1ccccc1OC was read as Rango dissoc inh -1%, ClpP mod 18µM*, TDP1 inh 0%, Rango-impB inh 0%, TSG101-PTAP inh 1% and 12-LOX inh -10%.
For O=C(c1ccccc1)[C@@H]1[C@@H](C(=O)c2ccco2)[C@@]2(C(=O)Nc3ccccc32)[C@H]2c3ccccc3C=CN12 the results were 12-LOX inh 14µM*.
For COc1ccccc1Cn1[nH]nnc1=S the results were Rango dissoc inh -1%, TDP1 inh 11%, Rango-impB inh 7%, TSG101-PTAP inh -3% and 12-LOX inh 22µM*.
`CCCSc1oc(-c2ccco2)nc1S(=O)(=O)c1ccc(C)cc1` gave Rango dissoc inh 22%, TDP1 inh -9%, Rango-impB inh 1%, TSG101-PTAP inh 4% and 12-LOX inh inconclusive.
For COc1ccc(NC(=O)CCc2ncc(-c3ccc(Cl)cc3)o2)cc1 the results were 12-LOX inh -41%.
COc1ccc(C2c3c(n(C)c4ccccc34)C(=O)N2CC(=O)Nc2ccc(C)cc2Cl)cc1 (configuration not stated) was read as ClpP mod 32µM*, TDP1 inh 6% and 12-LOX inh inconclusive.
CCN(CC)c1ccc(/C=N/NC(=O)c2ccco2)c(O)c1 was read as Rango dissoc inh inconclusive, ClpP mod -14%, TDP1 inh 10%, Rango-impB inh inconclusive, TSG101-PTAP inh 3% and 12-LOX inh 0%.
For COc1ccc(-c2cc(C(F)(F)F)c(C#N)c(=O)[nH]2)cc1 the results were Rango dissoc inh inconclusive, ClpP mod 4%, Rango-impB inh inconclusive, TSG101-PTAP inh -1% and 12-LOX inh -1%.
O=C(Nc1oc2ccccc2c(=O)c1-c1ccc(Cl)cc1)c1cccs1 was read as 12-LOX inh 19%.
Cc1ccc2oc(-c3cccc(NC(=O)C4CCCO4)c3)nc2c1 (configuration not stated) was read as Rango dissoc inh 9%, ClpP mod 28µM*, TDP1 inh 3%, Rango-impB inh 3%, TSG101-PTAP inh -11% and 12-LOX inh 14%.
`COc1ccc(-c2nnc3ccc(SCC(=O)Nc4nccs4)nn23)cc1OC` gave Rango dissoc inh inconclusive, ClpP mod -3%, TDP1 inh -3%, Rango-impB inh 2%, TSG101-PTAP inh -5% and 12-LOX inh inconclusive.
COC(=O)c1cc(Cl)c(NC(=O)/C=C/c2ccc(Cl)cc2)cc1OC was read as Rango dissoc inh -2%, ClpP mod 7%, TDP1 inh -3%, Rango-impB inh -4%, TSG101-PTAP inh -6% and 12-LOX inh 4%.
`O=C(Cc1cccs1)NCC1CCCCC(=O)N1` (configuration not stated) gave 12-LOX inh 19%.
For Nc1nc2c(s1)C(c1cccc(F)c1)CC(=O)N2 (configuration not stated) the results were 12-LOX inh 16µM*.
For COc1cc2c(C#N)c(N3CCN(C)CC3)nc(N)c2c(N)n1 the results were TDP1 inh 7% and 12-LOX inh 6%.
O=C(CCn1nc(-c2ccc(Cl)cc2)c2ccccc2c1=O)Nc1cccc(Cl)c1 was read as 12-LOX inh -31%.
Screening COc1ccc(/C=C/CN2CCC(n3nccc3NC(=O)C3CC3)CC2)cc1 returned Rango dissoc inh 4%, ClpP mod -1%, TDP1 inh 2%, Rango-impB inh -1%, TSG101-PTAP inh -2% and 12-LOX inh 25µM*.
Screening O=C(C[C@@H]1O[C@H](CNC(=O)C2CCCC2)[C@@H](O)[C@H]1O)NC1CC1 returned 12-LOX inh -3%[176 µM].
Screening N#Cc1ccc(-c2nc3ccc(Cl)cn3c2Cc2cccc(Cl)c2)cc1 returned ClpP mod 5% and 12-LOX inh 35µM*.
For O=C(CN1CCN(C(=O)c2ccco2)CC1)Nc1c2c(nc3c1CCC3)CCCC2 the results were Rango dissoc inh 3%, ClpP mod -2%, TDP1 inh 89µM*, Rango-impB inh -1%, TSG101-PTAP inh -1% and 12-LOX inh inconclusive.
Screening COc1ccccc1NC(=O)c1c([N+](=O)[O-])cnn1C returned Rango dissoc inh -7%, ClpP mod -1%, TDP1 inh 1.4µM*, Rango-impB inh 0%, TSG101-PTAP inh -1% and 12-LOX inh 7%.
CC(=O)Nc1ccc(C(=O)Nc2nc(-c3cccnc3)cs2)cc1 was read as Rango dissoc inh 12%, ClpP mod 11µM*, TDP1 inh 71µM*, Rango-impB inh 2%, TSG101-PTAP inh -2% and 12-LOX inh -25%.
For COC(=O)C1=CN(Cc2cccs2)C=C(C(=O)OC)C1c1cccc(OC)c1OC the results were Rango dissoc inh inconclusive, ClpP mod 32µM*, TDP1 inh 1%, Rango-impB inh inconclusive, TSG101-PTAP inh -1% and 12-LOX inh -2%.
`CCN1CCN(c2ccc(S(=O)(=O)N3CCCCC3)cc2NC(=O)Cc2ccccc2)CC1` gave Rango dissoc inh 10%, ClpP mod -2%, TDP1 inh -5%[0.505 µM], Rango-impB inh 0%, TSG101-PTAP inh 1% and 12-LOX inh 16µM*!.
O=C(N/N=C/c1ccc(-c2ccc(S(=O)(=O)Nc3ncccn3)cc2)o1)c1cc2ccccc2cc1O was read as Rango dissoc inh -21%, ClpP mod inconclusive, Rango-impB inh inconclusive, TSG101-PTAP inh -5% and 12-LOX inh 13µM*.
Screening CC(=O)Nc1ccc(CN2CC[C@H](c3nc4ccccc4[nH]3)C2)cc1 returned 12-LOX inh 68%[176 µM].
S=c1[nH]nc(CSCc2ccccc2Cl)n1C1CCCCC1 was read as Rango dissoc inh -1%, ClpP mod -3%, TDP1 inh 8%, Rango-impB inh 0%, TSG101-PTAP inh -1% and 12-LOX inh 45µM*.
